Source: PubChem BioAssay (Tox21)
Inconclusive results are not listed. Calls of active or inactive are those of the source. Calls follow the shape of the full dose curve.

Assay: p53 small molecule agonists, cell-based qHTS assay with rat liver microsomes (AID 1963578)
Conditions: HCT-116 p53RE-bla, beta-lactamase ratio, 16 h; series mostly up to 66 µM; activation: at the top concentration
Text: U.S. Tox21 Program National Center for Advancing Translational Sciences [NCATS] Division of Preclinical Innovation [DPI] U.S. Environmental Protection Agency [EPA] National Institutes of Environmental Health Sciences [NIEHS] National Toxicology Program [NTP] U.S. Food and Drug Administration [FDA] Tox21 Assay Overview: p53, a tumor suppressor protein, is activated following cellular insult, including DNA damage and other cellular stresses. The activation of p53 regulates cell fate by inducing DNA repair, cell cycle arrest, apoptosis, or cellular senescence. The activation of p53, therefore, is a good indicator of DNA damage and other cellular stresses. […] The activation of the reporter gene under culture conditions can be detected by fluorescence intensity. This cell line was used to screen the Tox21 10K compound library in the condition of presence of rat liver microsomes and to identify agonists that activate the p53 signaling pathway after in vitro metabolic activation (Ooka et al., Archive of Toxicology 96:1975-1987, 2022).
Tox21 Assay Protocol Summary: The p53RE-bla cells were dispensed at 4,000cells/3ul/well in 1536-well black-clear bottom plates. After the assay plates were incubated at 37 C, 5% CO2 incubator for 5 hours, 23 nL of compounds dissolved in DMSO, positive controls or DMSO only was transferred to the assay plate. Following compound addition, 3 uL of rat liver microsomes (Molecular Toxicology, Boone, NC) at final concentration of 0.5 mg/mL and 1uL of Beta-Nicotinamide adenine dinucleotide 2-phosphate (NADPH) at final concentration of 0.5 mg/mL were transferred to the assay plate. The plates were incubated at 37 C for 16 hours. 1 uL of LiveBLAzer detection mixture was added to each well and the plates were incubated at room temperature in the dark for 2 h.
% is scaled to controls: 0 for no effect and ±100 for the full control effect.

Structure (SMILES) | activation | Potency
CC1CCC(=O)O1 (stereo not given) | -0.725% (inactive) | –
CCOC(=O)N(C)N=O | -0.418% (inactive) | –
CC(C)(c1ccccc1)c1ccc(O)c(C(C)(C)c2ccccc2)c1 | – | inactive
N#CC1(N=NC2(C#N)CCCCC2)CCCCC1 | 0.0589% (inactive) | –
CN(C)c1ccccc1 | – | inactive
c1cc2c(c(N3CCNCC3)c1)OCCO2 | -1.25% [at 30.3 µM] (inactive) | –
O=NN1CCOCC1 | – | inactive
CCOP(OCC)OCC | – | inactive
O=NN(c1ccccc1)c1ccccc1 | – | inactive
CC(C)(C)C(O)(CCc1ccc(Cl)cc1)Cn1cncn1 (stereo not given) | – | inactive
N#CCc1ccccc1 | -3.52% (inactive) | –
CCCC1COC(Cn2cncn2)(c2ccc(Cl)cc2Cl)O1 (stereo not given) | – | inactive
C=C(Cl)CCl | 2.06% (inactive) | –
CCOC(=O)CP(=O)(OCC)OCC | 0.759% (inactive) | –
CCC12COCN1COC2 | – | inactive
CC(C)(O)C(Cl)(Cl)Cl | 0.411% [at 30.3 µM] (inactive) | –
Sc1ccccc1Cl | 0.176% [at 30.3 µM] (inactive) | –
C(CCOCC1CO1)COCC1CO1 (stereo not given) | 2.09% (inactive) | –
Cl/C=C\C[N+]12CN3CN(CN(C3)C1)C2 | 0.0699% (inactive) | –
CCNc1nc(Cl)nc(NC(C)(C)C#N)n1 | – | inactive

Structure (SMILES) | activation | Potency
c1ccc(CN2CCNCC2)cc1 | 0.198% [at 173 µM] (inactive) | –
O=c1[nH]c2ccccc2c(=O)o1 | 1.87% (inactive) | –
O=[N+]([O-])CCO | 0.0372% (inactive) | –
c1ccc(OP(Oc2ccccc2)Oc2ccccc2)cc1 | – | inactive
C=CC=O | -0.618% (inactive) | –
CC(O)CN1CCN(CC(=O)[O-])CCN(CC(=O)[O-])CCN(CC(=O)[O-])CC1.[Gd+3] (stereo not given) | 5.63% [at 30.3 µM] (inactive) | –
CCNc1nc(Cl)nc(NCC)n1 | – | inactive
C[C@]12CC[C@H]3[C@@H](CC[C@@]45O[C@@H]4C(O)=C(C#N)C[C@]35C)[C@@H]1CC[C@@H]2O | – | inactive
COC[C@H](C)N(C(=O)CCl)c1c(C)csc1C | 0.496% (inactive) | –
COC(=O)Nc1cccc(OC(=O)Nc2cccc(C)c2)c1 | -6.81% (inactive) | –
O=NN1CCCC1 | – | inactive
Cc1ccccc1[N+](=O)[O-] | – | inactive
Cc1ccc(N)cc1C | -2.2% (inactive) | –
CCC(=O)O[C@H]1CC[C@H]2[C@@H]3CCC4=CC(=O)CC[C@]4(C)[C@H]3CC[C@]12C | – | inactive
CC12CC1(C)C(=O)N(c1cc(Cl)cc(Cl)c1)C2=O (stereo not given) | – | inactive
CC(NC(C)(C)C)C(=O)c1cccc(Cl)c1 (stereo not given) | – | inactive
CCCCC1C(=O)NC(=O)N(C2CCCCC2)C1=O (stereo not given) | 3.51% [at 30.3 µM] (inactive) | –
O=S(=O)(Cl)Cl | -1.32% (inactive) | –
CCCCNC(=O)n1c(NC(=O)OC)nc2ccccc21 | – | inactive
O=[N+]([O-])c1ccccc1-c1ccccc1 | -5.88% (inactive) | –
